Screens from PubChem BioAssay.
Shown are actives, neighbours in structure and some others; about 19% of the full set was active somewhere.
TDP1 cell noCPT – qHTS for Inhibitors of human tyrosyl-DNA phosphodiesterase 1 (TDP1): qHTS in cells in absence of CPT | actives 15% (n = 420,000) | DT40 Tdp1-/- hTDP1 cells, no CPT, ATP luminescence, 48 h | Potency, µM (series often up to 46.2 µM), for the others: at the top dose activity change, negative = growth inhibition, actives largely listed as inhibitors; note: potency is the fitted concentration of half-maximal effect; % is set by controls: 0 for no effect and ±100 for the full control effect; nearly all actives have a fitted effect of over 55% in size
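Chicken DT40 Tdp1-/- cells stably complemented with human TDP1 were seeded at 400 cells/well with DMSO in place of 20 nM camptothecin. After compound pinning, cells grew at least 48 hr at 37 °C; viability read by CellTiter-Glo luminescence.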
HepG2 viability – qHTS for Inhibitors of TGF-b: Cytotox Counterscreen; Potency, µM (titrated, usually from 46.1 µM), for the others: at the highest dose activity change, negative = cytotoxicity, actives largely listed as cytotoxic; actives 0.76% (n = 410,000); HepG2 CAGA-GFP viability, ATP luminescence, 18 h; note: potency is the fitted concentration of half-maximal effect
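CellTiter-Glo luminescence gave cytotoxicity after 18 hours at 37 degrees C. The cells were HepG2 CAGA-GFP in 1% FBS DMEM, stimulated with 500 pg/mL TGF-beta after compound addition. %Activity was normalised to no-cell wells (complete cell-killing) and DMSO (no toxicity), and curves were fitted and classified.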
TGFb inhibitor – qHTS for Inhibitors of TGF-b; HepG2 CAGA-GFP TGF-b/SMAD3 reporter, GFP fluorescence, 18 h; TGF-beta stimulated, 500 pg/mL final; Potency, µM (top dose mostly 46.1 µM), for inactives: top-dose activity, negative = inhibition, actives largely listed as inhibitors; actives 1.2% (n = 410,000); AID 588855, 2011; note: potency is the fitted concentration of half-maximal effect; % is set by controls: 0 for no effect and ±100 for the full control effect; nearly all actives have a fitted effect of over 65% in size
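HEPG2 CAGA-GFP cells (1000/well, DMEM with 1% FBS) were pre-incubated 2 h at 37 degrees C, given compound by pin tool, then stimulated with TGF-beta at 500 pg/mL final for 18 h before per-cell GFP fluorescence imaging.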
IL-1B inflam inh – qHTS for Inhibitors of Inflammasome Signaling: IL-1-beta AlphaLISA Primary Screen; actives 4.7% (n = 360,000); AID 743279, 2014; THP-1 LPS/ATP IL-1B secretion, AlphaLISA, 16 h; hits give low values; activity change, % at 57.5 µM; in the data active = activity change below about -50%; inconclusive = mostly about -30% to -49%; note: % is set by controls: 0 for no effect and ±100 for the full control effect
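Secreted IL-1B measured by AlphaLISA bead assay after 16 h compound exposure of THP-1 cells; compounds (final up to 57.5 uM) added 1 h before LPS (250 ng/mL) and ATP (1.25 mM) stimulation; lower signal means less secretion.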
DT40 TDP1 CPT – qHTS for Inhibitors of human tyrosyl-DNA phosphodiesterase 1 (TDP1): qHTS in cells in presence of CPT; chicken DT40 Tdp1-/-;hTDP1 cells + 20 nM CPT, ATP luminescence, 48 h; Potency, µM (series often up to 46.2 µM), inactives show at the highest dose activity change, negative = growth inhibition, most hits filed as inhibitors; actives 12% (n = 420,000); note: potency is the fitted concentration of half-maximal effect; % is set by controls: 0 for no effect and ±100 for the full control effect; nearly all actives have a fitted effect of over 55% in size
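Cell growth measured by CellTiter-Glo luminescence after a minimum 48 h, 37 C compound exposure with 20 nM CPT in Tdp1-knockout DT40 cells stably expressing hTDP1, seeded 400/well; qHTS titration format.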
TDP1 inh – qHTS Assay for Inhibitors of Tyrosyl-DNA Phosphodiesterase (TDP1). actives 0.28% (n = 350,000). recombinant TDP1, AlphaScreen DNA substrate cleavage. AID 485290, 2010. Tyrosyl-DNA phosphodiesterase 1 (Homo sapiens), Q9NUW8. Potency, µM (series often up to 130 µM), without a hit: at the highest dose activity change, negative = inhibition, most hits filed as inhibitors; note: potency is the fitted concentration of half-maximal effect; % is set by controls: 0 for no effect and ±100 for the full control effect; nearly all actives have a fitted effect of over 40% in size
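Enzyme-compound mixtures sat 15 min at room temperature, followed by a 5 min reaction with 15 nM final substrate and 10 min with AlphaScreen beads. Recombinant human Tdp1 was used at 1 nM final.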
* marks the source's active call; other numbers are inactive results; ? = inconclusive; / = not tested or not shown; [ ] = dose if it differs, or a comment. Unless noted, calls come from the whole dose curve; as a rule, active = well fitted curve in the direction sought with a large enough effect; inconclusive = small, poorly fitted or top-dose-only effect, or another doubt; inactive = no such curve, though single readings can be large; an effect the other way counts as inactive or inconclusive.

SMILES | TDP1 cell noCPT | HepG2 viability | TGFb inhibitor | IL-1B inflam inh | DT40 TDP1 CPT | TDP1 inh
O=C(NCC1CCN(c2ccc(S(=O)(=O)N3CCOCC3)cc2)CC1)Nc1ccccc1F | 21µM* | 8% | 12% | -12 | ? | 7%
COc1ccc2cc(CN(C)C(=O)CN3C(=O)NC4(CCCC4)C3=O)ccc2c1 | 23µM* | -4% | -10% | -15 | ? | /
COc1ccc(N(CC(=O)NCCc2ccc(C)cc2)S(=O)(=O)c2c(C)nn(C)c2C)cc1 | ? | -26% | ? | / | ? | 0%
COc1cccc(C(=O)Nc2ccccc2-c2nnc(-c3cccc(OC)c3)o2)c1 | 12µM* | -50% | 12% | / | 9.2µM* | 7%
Clc1cccc(-c2nc3ccc(Br)cn3c2Cc2ccsc2)c1 | ? | -15% | ? | 89 | -28% | /
Cc1onc(-c2ccccc2)c1C(=O)NC(=S)NNC(=O)c1ccncc1 | ? | -4% | 0% | 10 | ? | 11%
COc1ccc(S(=O)(=O)Nc2ccc(S(=O)(=O)Nc3ccc(F)cc3)cc2)cc1C | ? | 5% | 0% | -14 | -3% | 3%
CC1(C(=O)N2CCN(Cc3ccccc3Cl)CC2)CC1(Cl)Cl (stereo not given) | -25% | -12% | -20% | -9 | -4% | 6%
COc1cccc(NC(=S)NN=C2CCCCCC2)c1 | 5.2µM* | 8% | 0% | 33 | 3.7µM* | 9%
Cc1ccc(C(=O)NCC(=O)Nc2ccc(S(=O)(=O)Nc3cc(C)nc(C)n3)cc2)cc1 | 13% | 1% | -3% | -1 | -13% | 1%
Cc1ccc(C(=O)N2N=C3c4ccccc4S(=O)(=O)N3[C@H]2N(C)C)cc1 | -19% | -12% | -2% | -28 | -8% | 3%
COc1cc(CNCc2ccccn2)ccc1OCc1ccc(Cl)cc1Cl | ? | -70% | ? | -53* | ? | 8%
O=C(CNC(c1ccccc1)c1ccccc1)Nc1ccccc1-c1ccccc1 | 18µM* | 9% | -28% | 16 | ? | -3%
CCc1ccc(-c2nc(-c3cc4ccccc4oc3=O)sc2C)cc1 | -2% | -5% | -4% | / | -22% | 0%
Cc1ccc2c(=O)cc(C(=O)Nc3ccc(S(=O)(=O)N(C)Cc4ccccc4)cc3)oc2c1C | 3.3µM* | 0% | 2% | / | 4.1µM* | 2%
O=c1c(-c2ccccc2)nc2cnc(Oc3cccc(Cl)c3)nc2n1C1CC1 | -9% | / | / | / | 6% | /
COc1cc(C(=O)NCC(c2cccnc2)N2CCN(C)CC2)cc(OC)c1OC (stereo not given) | -4% | -28% | 12% | 10 | -12% | 5%
COc1ccc(CCNC(=O)c2ccc(Cl)c(S(=O)(=O)N3CCCC3)c2)cc1 | 23µM* | -17% | ? | -1 | 18µM* | -2%[56.1 µM]
COc1ccccc1NC(=O)COC(=O)/C=C/c1ccc(OC)c(OC)c1 | ? | -27% | ? | -5 | ? | 0%
Cc1nn(-c2ccccc2)c2c1C(c1ccc([N+](=O)[O-])cc1)C(C#N)=C(N)O2 (stereo not given) | ? | -10% | -31% | -12 | 15µM* | 5%
COc1cc(C(=O)NC(=S)Nc2nccs2)cc(OC)c1OC | 21µM* | -17% | -8% | -29 | ? | 5%
CCOc1ccc(CNCc2c(C(=O)O)c(C)n(Cc3ccc(F)cc3Cl)c2C)cc1 | 13µM* | -32% | 0% | / | ? | 5%
CCOc1ccc(S(=O)(=O)N(CC)CC(=O)NCc2ccncc2)cc1C | -13% | -11% | -26% | -4 | -15% | 6%
